# Measured values reported in PubChem BioAssay (NCATS).
# Results filed as inconclusive are left out. Unmarked numbers belong to inactive results. The source made the active and inactive calls. The call rests on the fitted dose curve; in most records, active means well fitted inhibition curve with a large enough effect; inconclusive means small, poorly fitted or top-dose-only effect; inactive means flat fitted curve, though single readings scatter.
# Assay: Cytometry Cell-Based qHTS for Inhibitors of the mTORC1 Signaling Pathway in MEF cells (AID 2668);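 on activity change, negative = inhibition: Tsc2-/- p53-/- mouse embryonic fibroblasts stably re-expressing wild-type Tsc2; percent cells positive for phospho-rpS6 Ser235/236 relative to propidium iodide stain; plate controls were DMSO wells for no effect and 7.5 nM rapamycin control wells for full effect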
# Conditions: mTORC1 pathway readout; series mostly up to 38.3 µM; activity change, negative = inhibition: at the top concentration
# Method in brief: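 In MEFs grown in DMEM + 10% FBS, a 24 hrs compound exposure preceded imaging of phospho-rpS6 Ser235/236 by laser-scanning cytometry.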
# Potency means the concentration at half of the fitted maximal effect.
SMILES,Potency,"activity change, negative = inhibition [%]"
CC[C@H]1CN2CCc3cc(OC)c(OC)cc3[C@@H]2C[C@@H]1C[C@H]1NCCc2cc(OC)c(OC)cc21,5.21 µM (active),–
O=C(O)c1nn(Cc2ccc(Cl)cc2Cl)c2ccccc12,–,4.11
COC(=O)C1=CCCN(C)C1,–,11.2
COc1ccc(C(=O)N2CCCC2=O)cc1,–,-3
NC(=O)CN1CCCC1=O,–,1.92
